Cycloheximide cs = affects cycloheximide protein synthesis inhibition readout, counter-screen; AID 2314; max response, %; cell reporter, cycloheximide protein synthesis inhibition counterscreen; actives 12% (n = 300,000); in the data active = max response mostly above about 13%, no sharp cut-off; inactive = mostly below about 14%; note: read at 38.3 µM for the half of the compounds with a filed dose; 0% is about no effect
RE007 growth inh = less growth of the S. pombe RE007 Vpr strain; Potency, µM (titrated, usually from 92.2 µM), inactives show at the highest dose activity change, negative = less growth, hits mostly inhibitors; S. pombe RE007 Vpr strain, BacTiter-Glo ATP luminescence, 24 h; actives 0.21% (n = 360,000); active = well fitted falling curve with a large enough effect; inconclusive = small, poorly fitted or top-dose-only effect; inactive = no such curve, though single readings can be large or run the other way; note: potency is the fitted concentration of half-maximal effect; % is set by controls: 0 for no effect and ±100 for the full control effect; nearly all actives have a fitted effect of over 50% in size
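Fission yeast strain RE007, carrying one chromosomally integrated HIV-1 vpr copy, was seeded at OD 0.01 in PMG+AL medium with 23 nL pinned compound. After 24 h at 30 °C and 99% humidity, viability was read by BacTiter-Glo luminescence.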
FBPA Giardia inh = blocks Giardia fructose-bisphosphate aldolase activity; A8B2U2; Potency, µM (titrated, usually from 59.6 µM), without a hit: top-dose activity, negative = inhibition, actives largely listed as inhibitors; actives 0.71% (n = 290,000); AID 2451; purified Giardia FBPA; note: potency is the fitted concentration of half-maximal effect; % is set by controls: 0 for no effect and ±100 for the full control effect; nearly all actives have a fitted effect of over 55% in size
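40 nM FBPA preincubated 10 min at RT with compound (up to 57.5 uM final), then substrate plus GAPDH/TPI/NAD/arsenate coupling and diaphorase/resazurin added. Fluorescence read after 20 min at RT, 525/598 nm.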
Tb PYK inh = T. brucei pyruvate kinase inhibition | Potency, µM (series often up to 76.8 µM), inactives show at the top dose activity, negative = inhibition, usual class: inhibitors | actives 0.12% (n = 410,000) | TbPYK enzyme, Kinase-Glo Plus ATP luminescence, 45 min | AID 624173 | Q57TT1; note: potency is the fitted concentration of half-maximal effect; % is set by controls: 0 for no effect and ±100 for the full control effect; nearly all actives have a fitted effect of over 50% in size
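Readout: single end-point luminescence (Kinase-Glo Plus, 10 min). Reaction conditions were TbPYK/substrate plus 130 uM ADP, 45 min at RT, pH 7.2 TEA buffer. No-enzyme wells served as controls, and data were normalized before concentration-response fitting.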
Shiga toxin inh = Shiga toxin inhibition | actives 9.2% (n = 290,000) | Vero cells, Shiga toxin protein synthesis inhibition reporter | inhibition, % at 38.7 µM; in the data active = inhibition mostly above about 28%, no sharp cut-off; inactive = mostly below about 43%; note: 0% is about no effect
LmPK inh = inhibitors of Leishmania mexicana pyruvate kinase | Q27686 | purified LmPK, Kinase-Glo ATP luminescence, 1 h | Potency, µM (series often up to 57.5 µM), inactives show top-dose activity change, negative = inhibition, usual class: inhibitors | actives 0.37% (n = 290,000) | AID 1721; note: potency is the fitted concentration of half-maximal effect; % is set by controls: 0 for no effect and ±100 for the full control effect
Target sequence (Q27686 whole entry, looked up): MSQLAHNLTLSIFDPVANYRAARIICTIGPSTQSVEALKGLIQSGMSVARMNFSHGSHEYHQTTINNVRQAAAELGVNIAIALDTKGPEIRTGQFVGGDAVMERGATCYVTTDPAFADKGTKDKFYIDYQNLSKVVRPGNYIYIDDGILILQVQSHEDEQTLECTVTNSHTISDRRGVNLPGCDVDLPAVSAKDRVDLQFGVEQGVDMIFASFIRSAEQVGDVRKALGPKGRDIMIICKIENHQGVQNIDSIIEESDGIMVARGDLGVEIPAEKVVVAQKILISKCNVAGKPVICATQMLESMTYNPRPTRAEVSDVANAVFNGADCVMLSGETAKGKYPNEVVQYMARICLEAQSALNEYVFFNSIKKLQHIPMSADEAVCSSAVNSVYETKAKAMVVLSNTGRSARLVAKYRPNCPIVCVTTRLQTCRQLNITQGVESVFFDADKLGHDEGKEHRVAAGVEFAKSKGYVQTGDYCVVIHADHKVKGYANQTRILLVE
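Screened at intermediate enzyme activity to detect both inhibitors and activators: LmPK at 0.1 nM, with a 0.5 nM enzyme column as activation reference. PEP 0.5 mM, ADP 0.1 mM; ATP detected by luminescence after 1 h.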
* = called active by the depositor; [ ] = another dose, or the depositor's remark. The entries come from a sample that favours hits as a whole. Unless noted, calls come from the whole dose curve; as a rule, active = well fitted curve in the direction sought with a large enough effect; inconclusive = small, poorly fitted or top-dose-only effect, or another doubt; inactive = no such curve, though single readings can be large; an effect the other way counts as inactive or inconclusive.

Results for CCc1ccccc1NC(=O)N1CCc2ccccc21 ?
Cycloheximide cs: 16.4*; RE007 growth inh: -5.4%; FBPA Giardia inh: 4.2%; Tb PYK inh: 3.7%; Shiga toxin inh: 52.5*; LmPK inh: 3.6%

Results for Cc1ccc(SCC(=O)OC(C)C(=O)NC2(C#N)CCCCC2)cc1 (stereo not given) ?
RE007 growth inh: 0.8%; Tb PYK inh: -7.9%

What do the screens show for `CC(C)(C)n1ncc2c(=O)n(Cc3c(F)cccc3Cl)cnc21`?
Cycloheximide cs: 15.9*; RE007 growth inh: 0.7%; FBPA Giardia inh: 5.7%; Tb PYK inh: 7.4%; Shiga toxin inh: 52.0; LmPK inh: 0.3%

What do the screens show for `S=c1[nH]nc(-c2ccco2)n1Cc1ccccc1`?
Cycloheximide cs: 32.7; RE007 growth inh: 19.9%; FBPA Giardia inh: -4.1%; Tb PYK inh: inconclusive; Shiga toxin inh: 59.6; LmPK inh: 14.1µM*

How did CCOc1ccc(C2C(C(=O)Nc3ccccc3)=C(C)Nc3nc(SCc4cccc(OC)c4)nn32)cc1 (stereo not given) do in these assays?
Tb PYK inh: -4.6%

Results for Cc1csc(Nc2nc(N)c(C(=O)Nc3ccccc3)o2)n1 ?
Cycloheximide cs: 39.4*; RE007 growth inh: 5.6%; FBPA Giardia inh: -1.6%; Tb PYK inh: -8.2%; Shiga toxin inh: 97.9*; LmPK inh: 0.7%

Results for COc1ccc2oc(-c3ccco3)cc(=O)c2c1 ?
Cycloheximide cs: 49.8*; RE007 growth inh: -23.2%; FBPA Giardia inh: -10.3%; Tb PYK inh: -11.7%; Shiga toxin inh: 68.2*; LmPK inh: inconclusive

Results for O=C(NCCc1ccccc1)N1CCCC(CNS(=O)(=O)Cc2ccccc2)C1 (stereo not given) ?
Cycloheximide cs: 13.7*; RE007 growth inh: 1.5%; FBPA Giardia inh: 2.3%; Tb PYK inh: -1.5%; Shiga toxin inh: 21.6; LmPK inh: 6.4%

Results for COC(=O)C1=C[C@@H](C(=O)OC)[C@@H]2C3=C(C(=O)[C@@]2(C)NC(=O)c2ccccc2)[C@H](C)[C@@H]2C(=O)N(Cc4ccccc4)C(=O)[C@@H]2[C@@H]3C1 ?
Cycloheximide cs: 0.4; FBPA Giardia inh: -4.9%; Shiga toxin inh: 1.8

What do the screens show for `COc1ccc(-n2nc(C(=O)NCCc3ccc(OC)c(OC)c3)c3c4ccccc4n(C)c3c2=O)cc1Cl`?
Tb PYK inh: 1.1%

What do the screens show for `CC(C)(C)C(=O)Oc1ccc(S(=O)(=O)Nc2ccccc2C(=O)NCC(=O)O)cc1`?
Tb PYK inh: -9.8%

How did Cc1ccc(Nc2nc(N)c3ccccc3n2)cc1Cl do in these assays?
Cycloheximide cs: 43.0*; RE007 growth inh: -13.3%; FBPA Giardia inh: 14.1%; Tb PYK inh: 0.8%; LmPK inh: -0.7%

Results for CC(=O)Nc1ccc(C(=O)OCc2ccc(Cl)cc2)cc1 ?
Cycloheximide cs: -2.6; RE007 growth inh: -5.1%; FBPA Giardia inh: 1.2%; Tb PYK inh: -11.3%; Shiga toxin inh: 28.0; LmPK inh: 4.3%

What do the screens show for `COc1ccccc1CN1CCC2(CC1)CCN(C(=O)c1cccn1C)CC2`?
FBPA Giardia inh: 2.0%; Tb PYK inh: 2.1%

What do the screens show for `COc1ccc(N(CC(=O)Nc2ccc3c(c2)OCCO3)S(=O)(=O)c2cccnc2)cc1`?
Cycloheximide cs: 20.1*; RE007 growth inh: -1.4%; FBPA Giardia inh: -10.6%; Tb PYK inh: -2.4%; Shiga toxin inh: 21.6; LmPK inh: 3.7%

Results for CS(=O)(=O)N1CCC2(CC1)CN(Cc1ccc(C#N)cc1)C2 ?
FBPA Giardia inh: 0.4%; Tb PYK inh: -5.3%

How did CCOC(=O)c1sc(NC(=O)c2ccco2)c(C#N)c1C do in these assays?
Cycloheximide cs: -3.6; RE007 growth inh: -8.8%; FBPA Giardia inh: 0.5%; Tb PYK inh: -13.1%; Shiga toxin inh: -13.9; LmPK inh: 0.1%

Results for CC(C)COC(=S)Nc1ccccc1 ?
Cycloheximide cs: 32.0*; RE007 growth inh: -12.2%; FBPA Giardia inh: -2.3%; Tb PYK inh: 1.2%; Shiga toxin inh: 17.1; LmPK inh: -14.9%

Results for COc1ccccc1NC(=O)c1c(C)cc(C)nc1SCC(=O)Nc1cccc(C)c1 ?
Tb PYK inh: -0.5%

How did NC(=O)C(c1ccc(Br)cc1)c1ccc(C(=O)c2ccccc2)cc1 (stereo not given) do in these assays?
Cycloheximide cs: 23.2*; RE007 growth inh: 11.6%; FBPA Giardia inh: 14.4%; Tb PYK inh: 0.3%; Shiga toxin inh: -6.6; LmPK inh: 6.5%

How did CC1(C)Cc2nc3oc4c(=S)nc[nH]c4c3cc2CO1 do in these assays?
Cycloheximide cs: 24.4; RE007 growth inh: -14.3%; FBPA Giardia inh: 11.2µM*; Tb PYK inh: inconclusive; Shiga toxin inh: 27.1; LmPK inh: 8.7%

Results for CN(C)S(=O)(=O)c1ccc(C(=O)Nc2nc3ccccc3[nH]2)cc1 ?
Cycloheximide cs: 36.4*; RE007 growth inh: 9.5%; FBPA Giardia inh: -26.6%; Tb PYK inh: -3.4%; Shiga toxin inh: 79.9*; LmPK inh: 3.2%

Results for CCN(CC)S(=O)(=O)c1cccc(C(=O)Nc2ccc(Cl)cn2)c1 ?
Cycloheximide cs: 26.2*; RE007 growth inh: 0.0%; FBPA Giardia inh: 7.3%; Tb PYK inh: 1.8%; Shiga toxin inh: 99.3*; LmPK inh: 0.5%

What do the screens show for `COc1ccc(CCNc2nc(-c3ccccc3OC)cc(C(F)(F)F)n2)cc1OC`?
Tb PYK inh: -9.6%

What do the screens show for `CCCCCN=Cc1c(C)[nH]n(-c2nc3ccccc3s2)c1=O`?
Cycloheximide cs: 16.4*; RE007 growth inh: inconclusive; FBPA Giardia inh: 11.4%; Tb PYK inh: 5.3%; Shiga toxin inh: 9.0; LmPK inh: -11.3%

Results for COc1cc2nc(Nc3ccc(C)c(Cl)c3)nc(N)c2cc1OC ?
Cycloheximide cs: 10.9; RE007 growth inh: 4.2%; FBPA Giardia inh: -3.5%; Tb PYK inh: -0.9%; Shiga toxin inh: 20.0; LmPK inh: -0.4%

What do the screens show for `Cc1cccc(NC(=O)c2sc3ncnc(N(C)C4CCCCC4)c3c2C)c1C`?
Tb PYK inh: 0.9%

How did CCOc1ccc(NC(=O)c2oc3ccccc3c2NC(=O)C(C)Oc2ccccc2)cc1 (stereo not given) do in these assays?
Tb PYK inh: -8.1%

What do the screens show for `CCC(C)NC(=O)N1c2ccccc2Sc2ccccc21` (stereo not given)?
Cycloheximide cs: 1.6; RE007 growth inh: -10.6%; FBPA Giardia inh: 1.1%; Tb PYK inh: -4.2%; Shiga toxin inh: -1.7; LmPK inh: 3.5%

What do the screens show for `CN(C)c1ccc(/C=C2/SC(=O)N(CCN=C3NS(=O)(=O)c4ccccc43)C2=O)cc1`?
Cycloheximide cs: 28.9*; RE007 growth inh: 4.2%; FBPA Giardia inh: -5.1%; Tb PYK inh: -14.8%; Shiga toxin inh: 63.0*; LmPK inh: -1.0%

Results for O=C(Nc1ccccc1F)n1ncc2cc(Cl)ccc21 ?
Cycloheximide cs: 11.9*; RE007 growth inh: -8.5%; FBPA Giardia inh: 15.3%; Tb PYK inh: 3.3%; Shiga toxin inh: 26.4; LmPK inh: 0.0%

Screening results from PubChem.
